Several values for one entry are separate records, joined by “and”; a condition that tells them apart may be missing. Identical values can stand only once. Records with an inconclusive call do not appear. Activity calls are given as the source filed them. Calls come from the whole dose curve; as a rule, active = well fitted curve in the direction sought with a large enough effect; inconclusive = small, poorly fitted or top-dose-only effect, or another doubt; inactive = no such curve, though single readings can be large; an effect the other way counts as inactive or inconclusive.
Experiments:
[1] = qHTS of pediatric cancer cell lines to identify multiple opportunities for drug repurposing: Confirmatory screen for LAN-5 cells (AID 1347113); note: nearly all actives have a fitted effect of over 65% in size
In short: (§1)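 Cells (500-1,000/well) rested 5 h, then received compounds for 48 h; metabolically active cells were measured by CellTiter-Glo luminescence. Final concentrations spanned up to 46 µM (MIPE, 11-point) or 0.59 nM-46 µM (NPC, 8-point) in primary screens, 11-point in follow-ups.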

[2] = qHTS of pediatric cancer cell lines to identify multiple opportunities for drug repurposing: Confirmatory screen for NB-EBc1 cells (AID 1347115);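 note: cells exposed to compound for 48 h before the viability read; nearly all actives have a fitted effect of over 45% in size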
In short: as §1

[3] = qHTS of pediatric cancer cell lines to identify multiple opportunities for drug repurposing: Confirmatory screen for SJ-GBM2 cells (AID 1347116); note: nearly all actives have a fitted effect of over 60% in size
In short: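 Viability measured as metabolically active cells via CellTiter-Glo luminescence following 48 hours of compound exposure, 11-point dilutions in confirmatory testing. 500-1,000 cells/well plated 5 hours before dosing; controls were DMSO and 2.3 µM bortezomib.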

[4] = qHTS of pediatric cancer cell lines to identify multiple opportunities for drug repurposing: Confirmatory screen for BT-37 cells (AID 1347117); note: nearly all actives have a fitted effect of over 55% in size
In short: as §1

[5] = qHTS of pediatric cancer cell lines to identify multiple opportunities for drug repurposing: Confirmatory screen for TC32 cells (AID 1347118);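 note: cells exposed to compound for 48 h before the read; nearly all actives have a fitted effect of over 65% in size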
In short: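 TC32 cells, 500-1,000/well in growth medium, compound-treated 48 h at 37 °C; viability from CellTiter-Glo luminescence. Primary screen: MIPE 11-point (0.78 nM–46 µM final), NPC 8-point (0.59 nM–46 µM final); confirmatory at 11-point dilutions.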

[6] = qHTS of pediatric cancer cell lines to identify multiple opportunities for drug repurposing: Confirmatory screen for MG 63 (6-TG R) cells (AID 1347119); note: nearly all actives have a fitted effect of over 55% in size
In short: as §1

[7] = qHTS of pediatric cancer cell lines to identify multiple opportunities for drug repurposing: Confirmatory screen for control Hh wild type fibroblast cells (AID 1347121); note: nearly all actives have a fitted effect of over 70% in size
In short: as §1

[8] = qHTS of pediatric cancer cell lines to identify multiple opportunities for drug repurposing: Confirmatory screen for U-2 OS cells (AID 1347122); note: nearly all actives have a fitted effect of over 65% in size
In short: as §1

[9] = qHTS of pediatric cancer cell lines to identify multiple opportunities for drug repurposing: Confirmatory screen for Rh41 cells (AID 1347123);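 note: 48 h compound exposure; nearly all actives have a fitted effect of over 60% in size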
In short: as §1

[10] = qHTS of pediatric cancer cell lines to identify multiple opportunities for drug repurposing: Confirmatory screen for RD cells (AID 1347124);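 note: cells exposed to compound for 48 h before viability readout; nearly all actives have a fitted effect of over 65% in size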
In short: as §1

Measured: Potency
Potency is the fitted concentration of half-maximal effect.

CNS(=O)(=O)CCc1ccc2[nH]cc(C3CCN(C)CC3)c2c1
active: [5] 13.1 µM
inactive: all other assays above

CC(C)(C#N)c1cc(Cn2cncn2)cc(C(C)(C)C#N)c1
not listed: [3]
inactive: all other assays above

C[C@@H](CN1CC(=O)NC(=O)C1)N1CC(=O)NC(=O)C1
not listed: [6]
inactive: all other assays above

CCOC(=O)[C@H](CCc1ccccc1)N[C@H]1CS[C@H](c2cccs2)CN(CC(=O)O)C1=O
active: [5] 8.27 µM
inactive: all other assays above

CC1CC2C3CCC4=CC(=O)C=C[C@]4(C)[C@@]3(F)[C@@H](O)C[C@]2(C)[C@@]1(O)C(=O)CO (some centres undefined)
inactive: all assays above

CNNCc1ccc(C(=O)NC(C)C)cc1
not listed: [5]
inactive: all other assays above

COc1ccc(C(=O)CC(=O)c2ccc(C(C)(C)C)cc2)cc1
not listed: [4] | [5] | [6]
inactive: all other assays above

CO[C@@]12[C@H](COC(N)=O)C3=C(C(=O)C(C)=C(N)C3=O)N1C[C@@H]1N[C@@H]12
active: [1] 1.31 µM | [2] 1.31 µM | [3] 16.5 µM | [4] 0.737 µM | [5] 0.465 µM | [9] 7.37 µM

COc1nc(N)nc2c1ncn2[C@@H]1O[C@H](CO)[C@@H](O)[C@@H]1O
active: [4] 18.5 µM | [5] 3.69 µM | [9] 16.5 µM
not listed: [6]
inactive: all other assays above

CS(=O)(=O)c1ccc([C@@H](O)[C@@H](CO)NC(=O)C(Cl)Cl)cc1
not listed: [6]
inactive: all other assays above

COc1cc2c(Nc3ccc(Br)cc3F)ncnc2cc1OCC1CCN(C)CC1
active: [9] 16.5 µM
not listed: [10]
inactive: all other assays above

Nc1nc(=S)c2[nH]cnc2[nH]1
active: [1] 2.93 µM and 2.33 µM | [2] 2.61 µM | [3] 5.22 µM | [4] 3.29 µM and 2.93 µM | [5] 1.17 µM and 737 nM | [8] 1.04 µM and 928 nM | [9] 14.7 µM and 13.1 µM
inactive: [6] | [7]

CC(C)NCC(O)c1ccc(NS(C)(=O)=O)cc1 (centres undefined)
inactive: all assays above

CNC(=O)c1cc(Oc2ccc(NC(=O)Nc3ccc(Cl)c(C(F)(F)F)c3)cc2)ccn1
active: [1] 23.3 µM | [2] 18.5 µM | [4] 23.3 µM | [5] 18.5 µM

Cc1cccc(N(C)C(=S)Oc2ccc3ccccc3c2)c1
active: [2] 18.5 µM
inactive: [1] | [3] | [4] | [7] | [10]

CC(C)C[C@H](NC(=O)[C@H](CCc1ccccc1)NC(=O)CN1CCOCC1)C(=O)N[C@@H](Cc1ccccc1)C(=O)N[C@@H](CC(C)C)C(=O)[C@@]1(C)CO1
active: [1] 0.0329 µM | [2] 0.329 µM | [3] 0.0737 µM | [4] 0.0928 µM | [5] 0.0233 µM | [6] 0.0657 µM | [7] 0.737 µM

CC(C)(C)C(=O)OCOP(=O)(COCCn1cnc2c(N)ncnc21)OCOC(=O)C(C)(C)C
inactive: [3] | [8] | [10]
active: [1] 9.27 µM | [2] 8.27 µM | [4] 3.69 µM | [5] 1.17 µM | [6] 5.22 µM | [9] 20.8 µM

CCCCOc1ccc(CC(=O)NO)cc1
not listed: [4] | [5] | [9]
inactive: all other assays above

Cn1nnc2c(C(N)=O)ncn2c1=O
inactive: all assays above

CN(C)c1ccc(C(=C2C=CC(=[N+](C)C)C=C2)c2ccc(N(C)C)cc2)cc1
active: [1] 1.17 µM | [2] 1.85 µM | [3] 1.17 µM | [4] 1.17 µM | [5] 0.928 µM | [6] 0.827 µM | [7] 1.04 µM | [8] 1.85 µM | [9] 0.522 µM | [10] 0.928 µM

From PubChem BioAssay (NCATS)
